About 2,000 (36%) of roughly 5,500 compounds were called active. Inconclusive results (about 18%) are left out. Cut-off read from the data, not from the text of the source: active = normalized growth mostly below about 0.91 (no sharp cut-off); inconclusive = no clear call, values can overlap the other calls; inactive = mostly above about 0.92. The list shows a part of the results.
Experiment: chemical genetic growth profiling, strain panel (AID 1159580);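 note: tested at 20 µM; growth read once vehicle control cultures reached saturation at 30 °C; 1 = growth at the plate median or of vehicle wells; lower values mean less growth of the strain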
Details: growth OD

Measured: normalized growth

CC(=O)O[C@H]1C[C@@H](OC(C)=O)C(C)(C)C2CC(=O)[C@]3(C)C(CC[C@@]4(C)[C@H](c5ccoc5)OC(=O)[C@H]5O[C@]543)[C@]21C (some centres not stated)
inactive: S. cerevisiae deletion strains, locus YJR075W, strain HOC1, stronger effect = lower value 1.01 | S. cerevisiae deletion strains, locus YKL009W, strain mrt4, stronger effect = lower value 0.974 | S. cerevisiae deletion strains, locus YKL068W, stronger effect = lower value 1.01 | S. cerevisiae deletion strains, locus YKL085W, strain MDH1 (second series), stronger effect = lower value 1.01 | S. cerevisiae deletion strains, locus YKL085W, strain MDH1, stronger effect = lower value 1.01 | S. cerevisiae deletion strains, locus YKL160W, strain elf1, stronger effect = lower value 0.998 | S. cerevisiae deletion strains, locus YKL190W, strain CNB1, stronger effect = lower value 0.998 | S. cerevisiae deletion strains, locus YKR001C, strain vps1, stronger effect = lower value 1.03 | S. cerevisiae deletion strains, locus YKR026C, strain gcn3, stronger effect = lower value 0.993 | S. cerevisiae deletion strains, locus YKR091W, strain srl3, stronger effect = lower value 0.991 | S. cerevisiae deletion strains, locus YLL001W, strain dnm1, stronger effect = lower value 0.99 | S. cerevisiae deletion strains, locus YLL026W, stronger effect = lower value 0.996 | S. cerevisiae deletion strains, locus YLL041C, strain sdh2, stronger effect = lower value 0.982 | S. cerevisiae deletion strains, locus YLR027C, strain aat2, stronger effect = lower value 0.988 | S. cerevisiae deletion strains, locus YLR039C, strain RIC1, stronger effect = lower value 1 | S. cerevisiae deletion strains, locus YLR058C, strain SHM2, stronger effect = lower value 1.01 | S. cerevisiae deletion strains, locus YLR102C, strain apc9, stronger effect = lower value 1 | S. cerevisiae deletion strains, locus YLR113W, strain HOG1, stronger effect = lower value 1.01 | S. cerevisiae deletion strains, locus YLR221C, strain rsa3, stronger effect = lower value 1 | S. cerevisiae deletion strains, locus YLR258W, strain gsy2, stronger effect = lower value 1 | S. cerevisiae deletion strains, locus YLR262C, strain YPT6 (second series), stronger effect = lower value 0.982 | S. cerevisiae deletion strains, locus YLR262C, strain YPT6, stronger effect = lower value 1.07 | S. cerevisiae deletion strains, locus YLR268W, strain sec22, stronger effect = lower value 0.998 | S. cerevisiae deletion strains, locus YLR320W, strain mms22, stronger effect = lower value 1.01 | S. cerevisiae deletion strains, locus YLR342W, strain FKS1 (second series), stronger effect = lower value 1.01 | S. cerevisiae deletion strains, locus YLR342W, strain FKS1, stronger effect = lower value 0.994 | S. cerevisiae deletion strains, locus YLR357W, strain rsc2, stronger effect = lower value 0.989 | S. cerevisiae deletion strains, locus YLR370C, strain arc18, stronger effect = lower value 0.998 | S. cerevisiae deletion strains, locus YLR371W, strain rom2, stronger effect = lower value 0.985 | S. cerevisiae deletion strains, locus YLR384C, strain iki3, stronger effect = lower value 0.984 | S. cerevisiae deletion strains, locus YLR418C, strain cdc73, stronger effect = lower value 1.03 | S. cerevisiae deletion strains, locus YML016C, strain PPZ1, stronger effect = lower value 0.996 | S. cerevisiae deletion strains, locus YML032C, strain rad52, stronger effect = lower value 1.01 | S. cerevisiae deletion strains, locus YML120C, strain ndi1, stronger effect = lower value 0.99 | S. cerevisiae deletion strains, locus YML124C, strain tub3, stronger effect = lower value 1 | S. cerevisiae deletion strains, locus YMR058W, strain fet3, stronger effect = lower value 0.978 | S. cerevisiae deletion strains, locus YMR078C, strain ctf18, stronger effect = lower value 0.996 | S. cerevisiae deletion strains, locus YMR125W, strain sto1, stronger effect = lower value 0.98 | S. cerevisiae deletion strains, locus YMR129W, stronger effect = lower value 0.994 | S. cerevisiae deletion strains, locus YMR205C, strain PFK2, stronger effect = lower value 0.992 | S. cerevisiae deletion strains, locus YMR223W, strain ubp8, stronger effect = lower value 1.01 | S. cerevisiae deletion strains, locus YMR231W, strain pep5, stronger effect = lower value 0.978 | S. cerevisiae deletion strains, locus YMR263W, strain SAP30, stronger effect = lower value 1.02 | S. cerevisiae deletion strains, locus YMR307W, strain GAS1, stronger effect = lower value 1.03 | S. cerevisiae deletion strains, locus YNL067W, strain RPL9B, stronger effect = lower value 1.03 | S. cerevisiae deletion strains, locus YNL071W, strain lat1, stronger effect = lower value 0.992 | S. cerevisiae deletion strains, locus YNL128W, strain TEP1, stronger effect = lower value 0.988 | S. cerevisiae deletion strains, locus YNL153C, strain GIM3, stronger effect = lower value 1.02 | S. cerevisiae deletion strains, locus YNL183C, strain NPR1, stronger effect = lower value 0.941 | S. cerevisiae deletion strains, locus YNL209W, strain ssb2, stronger effect = lower value 0.987 | S. cerevisiae deletion strains, locus YNL233W, strain BNI4, stronger effect = lower value 1.02 | S. cerevisiae deletion strains, locus YNL248C, strain rpa49, stronger effect = lower value 0.981 | S. cerevisiae deletion strains, locus YNL250W, strain rad50, stronger effect = lower value 1.03 | S. cerevisiae deletion strains, locus YNL271C, strain bni1, stronger effect = lower value 1 | S. cerevisiae deletion strains, locus YNL298W, strain CLA4, stronger effect = lower value 1.02 | S. cerevisiae deletion strains, locus YNL307C, strain MCK1, stronger effect = lower value 1.02 | S. cerevisiae deletion strains, locus YNL322C, strain KRE1 (second series), stronger effect = lower value 0.994 | S. cerevisiae deletion strains, locus YNR049C, strain mso1, stronger effect = lower value 0.987 | S. cerevisiae deletion strains, locus YNR052C, strain pop2, stronger effect = lower value 1.02 | S. cerevisiae deletion strains, locus YOL012C, strain htz1 1 | S. cerevisiae deletion strains, locus YOL147C, strain pex11, stronger effect = lower value 1.01 | S. cerevisiae deletion strains, locus YOR001W, strain rrp6, stronger effect = lower value 0.986 | S. cerevisiae deletion strains, locus YOR061W, strain CKA2, stronger effect = lower value 0.991 | S. cerevisiae deletion strains, locus YOR069W, strain VPS5, stronger effect = lower value 1 | S. cerevisiae deletion strains, locus YOR070C, strain gyp1, stronger effect = lower value 1.01 | S. cerevisiae deletion strains, locus YOR080W, strain dia2, stronger effect = lower value 1 | S. cerevisiae deletion strains, locus YOR083W, strain WHI5, stronger effect = lower value 0.995 | S. cerevisiae deletion strains, locus YOR106W, strain vam3, stronger effect = lower value 1 | S. cerevisiae deletion strains, locus YOR136W, strain idh2, stronger effect = lower value 1.01 | S. cerevisiae deletion strains, locus YOR144C, strain elg1, stronger effect = lower value 1.01 | S. cerevisiae deletion strains, locus YOR184W, strain ser1, stronger effect = lower value 0.996 | S. cerevisiae deletion strains, locus YOR231W, strain MKK1, stronger effect = lower value 0.981 | S. cerevisiae deletion strains, locus YOR265W, strain rbl2, stronger effect = lower value 0.99 | S. cerevisiae deletion strains, locus YOR270C, strain vph1, stronger effect = lower value 0.943 | S. cerevisiae deletion strains, locus YOR290C, strain snf2, stronger effect = lower value 1 | S. cerevisiae deletion strains, locus YOR316C, strain cot1, stronger effect = lower value 1.02 | S. cerevisiae deletion strains, locus YPL051W, strain arl3, stronger effect = lower value 1.03 | S. cerevisiae deletion strains, locus YPL078C, strain atp4, stronger effect = lower value 0.989 | S. cerevisiae deletion strains, locus YPL106C, strain sse1, stronger effect = lower value 1 | S. cerevisiae deletion strains, locus YPL240C, strain hsp82, stronger effect = lower value 0.995 | S. cerevisiae deletion strains, locus YPL256C, strain CLN2, stronger effect = lower value 0.968 | S. cerevisiae deletion strains, locus YPR119W, strain clb2, stronger effect = lower value 1.01 | S. cerevisiae deletion strains, locus YPR141C, strain kar3, stronger effect = lower value 1 | S. cerevisiae deletion strains, locus YPR163C, strain tif3, stronger effect = lower value 1.01 | S. cerevisiae deletion strains, locus YPR167C, strain met16, stronger effect = lower value 1 | S. cerevisiae deletion strains, strain wtn01, stronger effect = lower value 0.984 | S. cerevisiae strains, strain wild type, stronger effect = lower value 0.991
